High-throughput results as filed in PubChem BioAssay.
CYP2C9 inh: blocks human cytochrome P450 2C9. CYP2C9 Supersomes, luciferin-H conversion, luminescence. inhibition, % at 5 µM. 20% of 96,000 active. AID 777;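 active = blocking of liver enzyme CYP2C9 beyond about 50% at 5 µM, limit read from the data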
CYP2C19 inhib: human CYP2C19 inhibition; inhibition, % at 5 µM; P33261; AID 778; 21% of 96,000 active; CYP2C19 Supersomes, luciferin-H EGE luminescence, 30 min;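 active = CYP2C19 inhibition above a set limit at 5 µM in the primary screen, cut at about 50% in these data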;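 also: plate controls were negative control wells for no effect and 2.5 mM tranylcypromine positive control for full effect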
CYP2C9 activ: CYP2C9 (human) activation; P11712; AID 1024; 1.4% of 96,000 active; activation factor at 5 µM; recombinant CYP2C9, luciferin-H conversion, luminescence; active compounds read high; factor 1 = untreated enzyme, 0 = blocked;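 active = activation factor of 2 or more for CYP2C9 at a 5 µM dose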;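 also: 0 = sulfaphenazole-blocked wells and 1 = vehicle-only wells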
Cav32 inh: blocks human Cav3.2 T-type calcium channel. Cav3.2-expressing cells, Fluo-4 calcium fluorescence FDSS; active compounds read low. B-score at 10 µM. 4% of 100,000 active;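 active = single-dose well whose peak fluorescence ratio is a statistical outlier from its plate by either plate-standardised score or position-corrected B-score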
Pyk2 oligo antag: antagonists of human Pyk2 oligomerization; Q293 cells, Pyk2 FERM NanoBiT luminescence; active compounds read low; z-score (the deposit names both 25 µM and 10 µM); 0.83% of 99,000 active; AID 1347419;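 active = Z-score of -3 or lower, scaled per plate to the spread of control and sample wells; inactive = z-score above -3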;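 also: negative z-score means lost luminescence so less FERM oligomerization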
Target sequence (Q14289 whole entry, looked up): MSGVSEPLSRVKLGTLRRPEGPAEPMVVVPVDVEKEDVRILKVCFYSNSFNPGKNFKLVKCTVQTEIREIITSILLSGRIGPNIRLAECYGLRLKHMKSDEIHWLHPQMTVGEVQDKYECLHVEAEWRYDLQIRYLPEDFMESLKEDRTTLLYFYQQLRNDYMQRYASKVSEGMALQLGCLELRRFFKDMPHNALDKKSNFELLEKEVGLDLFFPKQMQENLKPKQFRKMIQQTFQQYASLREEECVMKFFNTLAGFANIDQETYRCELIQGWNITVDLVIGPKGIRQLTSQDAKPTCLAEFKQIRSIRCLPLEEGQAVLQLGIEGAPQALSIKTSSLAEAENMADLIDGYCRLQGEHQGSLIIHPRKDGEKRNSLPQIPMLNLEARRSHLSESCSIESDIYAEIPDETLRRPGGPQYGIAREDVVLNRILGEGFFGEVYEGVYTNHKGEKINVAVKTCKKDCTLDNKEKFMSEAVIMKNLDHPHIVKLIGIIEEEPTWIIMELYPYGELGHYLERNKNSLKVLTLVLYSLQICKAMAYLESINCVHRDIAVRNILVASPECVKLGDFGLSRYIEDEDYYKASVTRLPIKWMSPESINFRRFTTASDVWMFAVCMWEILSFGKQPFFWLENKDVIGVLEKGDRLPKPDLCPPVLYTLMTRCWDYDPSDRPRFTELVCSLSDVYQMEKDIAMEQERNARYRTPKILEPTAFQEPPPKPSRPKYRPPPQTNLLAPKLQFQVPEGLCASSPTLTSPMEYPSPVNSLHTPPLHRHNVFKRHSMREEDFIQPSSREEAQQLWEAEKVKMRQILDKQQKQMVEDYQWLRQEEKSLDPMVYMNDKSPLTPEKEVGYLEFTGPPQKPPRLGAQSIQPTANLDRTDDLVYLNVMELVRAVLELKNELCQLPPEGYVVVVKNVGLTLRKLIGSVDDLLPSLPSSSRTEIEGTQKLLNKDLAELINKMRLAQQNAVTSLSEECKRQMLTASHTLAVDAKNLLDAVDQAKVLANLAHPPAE
CYP2C19 activ: increases human CYP2C19 enzyme activity | recombinant CYP2C19, luciferin-H EGE luminescence; active compounds read high; 0 = fully inhibited enzyme, 1 = untreated enzyme | 96,000 tested, under 10 active | activation factor at 5 µM | AID 1025;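 active = activation factor of at least 2 at 5 µM in the primary screen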;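 also: 0 = wells with 2.5 mM tranylcypromine and 1 = vehicle-only wells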
Starred values were filed as active, the others as inactive; x = no result given. Only some compounds are listed: those with a hit (about 27% of all), similar ones and a draw of the others.

SMILES | CYP2C9 inh | CYP2C19 inhib | CYP2C9 activ | Cav32 inh | Pyk2 oligo antag | CYP2C19 activ
COc1ccc(S(=O)(=O)Nc2ccc(CC#N)cc2)cc1 | 84.9* | 100.0* | 0.2 | -0.341 | -0.42 | 0
COc1ccccc1C(OC(=O)c1cccs1)C(=O)NCc1ccco1 (configuration not stated) | 40.1 | 58.4* | 0.6 | -1.17 | 0.02 | 0.4
COc1cccc(-c2cn3nc4c(nc3n2)CCCC4)c1 | 50.4* | 95.7* | 0.5 | 0.2 | -0.47 | 0
CCCC(C)C(=O)Nc1ccncc1 (configuration not stated) | x | x | x | -0.122 | 0.46 | x
CCC1/C(=N\O)CC(c2ccco2)NC1c1ccco1 (configuration not stated) | -4.9 | 4.3 | 1 | -0.0267 | 0.61 | 1
CC(C)NC(=O)c1cc2nc(-c3ccco3)cc(C(F)(F)F)n2n1 | 8.1 | 3.3 | 0.9 | -0.653 | -0.37 | 1
CCC(C)NC(=O)C1c2cc(OC)c(OC)cc2C(=O)N(C)C1c1cccs1 (configuration not stated) | -1.1 | 15.1 | 1 | 0.0342 | -0.03 | 0.8
Cc1ccc(C(=O)Nc2cc3c(oc2=O)CCCC3=O)cc1 | 8.9 | -1.0 | 0.9 | 0.756 | -0.76 | 1
O=C(Nc1ccc2c(c1)OCO2)C1COc2ccccc2O1 (configuration not stated) | 7.2 | 69.9* | 0.9 | 0.0539 | 1.46 | 0.3
COC(=O)/C(=C\C(=O)c1ccccc1)Nc1cccc(C(F)(F)F)c1 | 45.9 | 13.3 | 0.5 | -1.04 | 0.2 | 0.9
Cc1nc2ccc(NS(=O)(=O)c3ccc(C)c(C)c3)cc2s1 | 76.7* | 33.3 | 0.2 | -3.43 | 0.66 | 0.7
Brc1ccc(OCc2ccccc2)c(CNCc2ccncc2)c1 | 84.3* | 99.4* | 0.2 | 0.167 | -2.74 | 0
CCc1c(C)nc2ncnn2c1N1CCC(C(=O)N2CCN(c3ccc(F)cc3)CC2)CC1 | 5.7 | 60.6* | 0.9 | 1.09 | -0.59 | 0.4
CCCCSC(=S)N(C)C1CCS(=O)(=O)C1 (configuration not stated) | 29.0 | 48.7 | 0.7 | 0.453 | 0.82 | 0.5
O=C(NCc1ccco1)C1CCC(CNS(=O)(=O)c2cccc3cccnc23)CC1 (configuration not stated) | -8.9 | 4.0 | 1.1 | 1.05 | x | 1
CCOC(=O)C1C(=O)NC(SCC(=O)Nc2nccs2)=C(C#N)C1c1ccccc1OCC (configuration not stated) | x | x | x | -1.07 | -2.03 | x
COC(=O)Cn1cnc2c(C#N)c3n(c2c1=O)CCCC3 | -2.3 | 6.0 | 1 | -0.496 | 0.71 | 0.9
CC(=O)Nc1sc2c(c1CN1CCN(c3ccccn3)CC1)CCCC2 | 31.1 | 82.1* | 0.7 | -0.739 | -0.58 | 0.2
O=C(Nc1ccccc1C(=O)NCc1ccccc1)c1ccco1 | 73.9* | 53.9* | 0.3 | -0.0351 | 0.06 | 0.5
Cc1cc(N(C)C)nc(SC(C)C)n1 | -22.7 | -1.0 | 1.2 | 0.237 | -0.27 | 1
Cn1ccnc1Sc1nc2ccccc2nc1NS(=O)(=O)c1ccccc1 | 98.4* | -3.4 | 0 | -1.31 | -0.17 | 1
CCn1c(=O)cc(SCC(=O)NCc2ccccn2)c2ccccc21 | -45.3 | 2.0 | 1.5 | x | 0.6 | 1
COc1ccc(S(=O)(=O)N2CCCCCC2)cc1 | -11.7 | 51.0* | 1.1 | -0.249 | 0.19 | 0.5
O=C(Nc1ccc(F)cc1)c1ccccc1F | -18.7 | 1.4 | 1.2 | 0.00972 | 0.5 | 1
COc1ccc(/C=N/NS(=O)(=O)c2ccccc2)cc1OC(=O)c1ccc(C)cc1 | 89.1* | 44.3 | 0.1 | x | -0.61 | 0.6
SMILES | CYP2C9 inh | CYP2C19 inhib | CYP2C9 activ | Cav32 inh | Pyk2 oligo antag | CYP2C19 activ
Cc1ccc2nc(SCn3nnc4ccccc4c3=O)[nH]c2c1 | x | x | x | x | -0.27 | x
COc1ccc(S(=O)(=O)N2CCN(CC(=O)Nc3cccc(F)c3)CC2)cc1 | -37.3 | 53.5* | 1.4 | x | -0.95 | 0.5
CC(=O)Nc1ccc(-c2nn[nH]n2)cc1Cl | 12.9 | 4.3 | 0.9 | 0.818 | -0.37 | 1
O=C(NCc1ccco1)c1cnn2c(C(F)(F)F)cc(-c3cccs3)nc12 | 50.7* | 33.6 | 0.5 | x | -0.66 | 0.7
CCOC(=O)C1CCN(S(=O)(=O)c2ccc3[nH]c(=O)oc3c2)CC1 | -1.7 | 56.3* | 1 | x | x | 0.4
Cc1noc(C)c1COC(=O)CCOc1ccccc1 | -6.8 | 48.5 | 1.1 | 0.412 | 0.5 | 0.5
O=C(Nc1cc(N2CCOCC2)ncn1)NC1(C(F)(F)F)Oc2ccccc2O1 | x | x | x | 0.426 | 0.75 | x
Cc1cc(NC(=O)c2cccs2)n(-c2ccccc2)n1 | 35.7 | 70.2* | 0.6 | -0.772 | 0.26 | 0.3
CCn1cc(C(=O)N2CCCc3ccccc32)c2cc(OC)c(OC)cc2c1=O | 20.9 | 55.7* | 0.8 | x | -0.01 | 0.4
O=C(O)C1CCCCC1C(=O)NCCCn1ccnc1 (configuration not stated) | 13.7 | 15.9 | 0.9 | 1.21 | -0.32 | 0.8
CNC(=O)C1C2C=CC3(O2)C1C(=O)N(C1CC1)C3C(=O)NCc1ccc(OC)cc1 (configuration not stated) | -26.0 | -16.0 | 1.3 | 0.261 | 0.07 | 1.2
COc1ccc(NC(=S)Nc2ncccc2C)c(OC)c1 | 13.6 | 76.1* | 0.9 | -0.138 | 0.24 | 0.2
COc1cc(CNCCO)ccc1OC1CCCC1 | -4.6 | 0.8 | 1 | 1.4 | -0.22 | 1
COC(=O)c1ccc(Oc2nc(Nc3ccccc3)nc(N(C)C)n2)cc1 | 52.1* | 36.1 | 0.5 | -0.409 | -1.24 | 0.6
COc1ccc2[nH]c(C)c(CCN(Cc3cccs3)C(=S)Nc3ccccc3)c2c1 | 86.3* | 50.1* | 0.1 | -2.69 | x | 0.5
CCN1C(=O)/C(=C2/Sc3ccc(OC)cc3N2C)SC1=Nc1cccc(O)c1 | 55.1* | 36.4 | 0.4 | 0.206 | -0.85 | 0.6
COCc1nnc(NC(=O)CSCc2ccccc2)s1 | 13.4 | 5.4 | 0.9 | 0.00254 | 0.75 | 0.9
O=C(CSc1ccc2nnc(-c3ccccn3)n2n1)NCc1ccco1 | x | x | x | -0.0223 | x | x
Cc1ccc(NC(=O)CCC(=O)NNC(=O)C(c2ccccc2)c2ccccc2)c(C)c1 | -4.8 | 0.1 | 1 | -1.26 | -0.29 | 1
Cc1ccc2nsnc2c1S(=O)(=O)Nc1cccc2nsnc12 | 89.7* | 23.4 | 0.1 | -0.198 | -1.6 | 0.8
Cc1cccc(C(C)(C)C)c1OCCCCN1CCCC1 | -5.0 | 1.6 | 1.1 | 0.332 | 0.75 | 1
Cc1nc2c(-c3ccc(F)cc3)c(C)nn2c(C)c1CCC(=O)N1CCOCC1 | 37.7 | 50.8* | 0.6 | 0.961 | x | 0.5
CCOC(=O)C1(c2nc(N)cs2)COC(=O)C1 (configuration not stated) | x | x | x | 0.00949 | 0.24 | x
COc1cc(=O)n(C)c2c(O)cccc12 | x | x | x | 0.336 | x | x
O=C(Cc1ccccc1)Nc1ccccc1C(=O)O | 34.9 | -1.3 | 0.7 | -0.331 | -1.33 | 1
